Reference: ChEMBL document CHEMBL3988442, “University of Dundee, Small-Polar-MMV Screening Library” (2021)

Target: AMP-activated protein kinase, AMPK (Homo sapiens) (UniProt P54646+O43741+P54619+Q9UGJ0+Q9Y478+Q13131+Q9UGI9)
Experiment: AMP-dependent Kinase enzyme assay. An in vitro enzyme assay that detects ADP turnover that is directly proportional to AMPK activity. This uses naive AMPK that is activated during the assay with MK-8722
Type: functional
Set-up: scale not given: direction of the effect not stated beside the values
Conditions: 30 µM

Row | SMILES | Percent Effect
1 | COC[C@]1(O)CCN(c2cc(N3CCOCC3)ncn2)CC1(C)C | -1.8%
2 | CC1CN(C)CCN1C(=O)c1cccn1Cc1ccncc1 (stereo not drawn) | 1.97%
3 | Cc1cc(N2CCC(n3cc(CCCO)nn3)CC2)ccn1 | 2.02%
4 | CCc1ccc2nc(C)cc(C(=O)NC[C@@H]3CCNC[C@H]3O)c2c1 | -4.5%
5 | COC(=O)C1CN(Cc2ccn(-c3ccc(F)cc3)n2)CCO1 (stereo not drawn) | -6.99%
6 | CN1CCCCC1(C)C(=O)N1CCC(c2ccccn2)CC1 (stereo not drawn) | -3.58%
7 | O=C(Nc1cccc(N2CCCC2)c1)N[C@H](CCO)c1ccccc1 | -57.9%
8 | Cc1nccn1CC1CCCN(C(=O)Cc2ccsc2)C1 (stereo not drawn) | 0.964%
9 | Cc1nn(C)c(C)c1C1COCCN1C(=O)CSC(C)(C)C (stereo not drawn) | -7.18%
10 | O=C(CCCn1ccnc1)NC1CCCN(c2ccccc2Cl)C1 (stereo not drawn) | 6.12%
11 | CN(CC1(CO)CCCC1)c1nc2c(c(=O)[nH]1)Cc1ccccc1OC2 | 6.29%
12 | Cc1cc(NC(C)c2nnn[nH]2)n2nc(C)c(C)c2n1 (stereo not drawn) | 20.6%
13 | O=C(Nc1cccnc1)NC1CCN(c2ccccc2OC(F)F)C1 (stereo not drawn) | 0.675%
14 | O=S(=O)(NCCCn1cncn1)c1ccc2c(c1)OCCO2 | 8.28%
15 | COCCN(CCOC)C(=O)c1cnn(C)c1C | -3.12%
16 | Cc1cncc(C2CCN(Cc3ccncc3)CC2)n1 | 7.85%
17 | COC1CCN(c2ccc(F)cc2CN(C)C(=O)c2cc[nH]n2)CC1 | 12.3%
18 | COc1cccc(-c2ncc(CN3CC[C@H](CO)[C@@H](O)C3)s2)c1 | -0.478%
19 | Cc1cc(=O)n2nc(Oc3ccc(C#N)cc3Cl)sc2n1 | -3.6%
20 | Cc1ccc(CNc2cc3c(cc2Cl)NC(=O)CO3)cc1C | -0.667%
21 | Cc1cnn(C2CN(CCCOc3ccc(C#N)cc3)C2)c1 | -0.666%
22 | CC(C)c1nc(CN(C)C(=O)[C@H](N)Cc2ccc(Cl)cc2)cs1 | 2.32%
23 | Cc1ccc(OCCN(C)C2CCOC2=O)cc1 (stereo not drawn) | 0.0432%
24 | Cc1nc(O)cc(CN2C[C@H](NC(=O)C3CCCC3)[C@@H](C3CC3)C2)n1 | -1.66%
25 | CC(=O)c1ccc(-c2cnn(CC(=O)Nc3cc(C)nn3C)c2)nc1 | 0.263%
26 | Cc1ccc(N2CC[C@@]3(O)CCN(S(C)(=O)=O)C[C@H]3C2)nn1 | 0.414%
27 | Cc1n[nH]c(C)c1CCNC(=O)Nc1ccc(S(C)(=O)=O)cc1 | 4.13%
28 | Cc1ccccc1CC(=O)NCc1cnc(CC2CCN(C)CC2)cn1 | 4.22%
